Reference: the antibiotic and cytotoxicity screens of Wong et al. (2023)
About 3,300 (8.5%) of roughly 39,000 compounds were called active. This excerpt belongs to a sample that is enriched for actives.

tested on: HepG2; experiment: cytotoxicity call (relative viability < 0.9); settings: 10 µM

Compound	cytotoxicity call
Cc1noc(C)c1S(=O)(=O)N(C)C[C@H]1Oc2ccc(NC(=O)CCC(F)(F)F)cc2CC(=O)N([C@@H](C)CO)C[C@@H]1C	inactive
Cc1ccc(S(=O)(=O)Nc2ccc3c(c2)C(=O)N([C@@H](C)CO)C[C@H](C)[C@H](CN(C)Cc2ccc(C(F)(F)F)cc2)O3)cc1	inactive
COc1ccc2c3c(n(c2c1)C)[C@@H](CO)N(C[C@]13CCN(CC1)C(=O)c1ccccc1F)C(=O)Nc1ccc(cc1)F	inactive
CC(=O)Oc1cc(OC(C)=O)c2c(c1)O[C@H](c1ccc(OC(C)=O)c(OC(C)=O)c1)[C@H](OC(C)=O)C2	inactive
CO[C@@H](CN(C)C(=O)Nc1ccc(C(F)(F)F)cc1)[C@H](C)CN(Cc1ccccc1Cl)[C@H](C)CO	inactive
Cc1c2oc3c(C)ccc(C(=O)OC(C)C4NC(=O)C(C(C)C)N(C)C(=O)CN(C)C(=O)C5CCCN5C(=O)C(C(C)C)NC4=O)c3nc-2c(C(=O)OC(C)C2NC(=O)C(C(C)C)N(C)C(=O)CN(C)C(=O)C3CCCN3C(=O)C(C(C)C)NC2=O)c(N)c1=O (stereo not given)	active
COc1ccc([Si](C)(C)[C@H]2[C@H](CCO)O[C@@]3(C(=O)N(Cc4ccccc4)c4ccc(N5CCCCC5=O)cc43)[C@@H]2C)cc1	inactive
C[C@@H]1CN([C@H](C)CO)C(=O)c2cc(NS(C)(=O)=O)ccc2O[C@@H]1CN(C)C(=O)Nc1ccc(F)cc1	inactive
C[C@@H]1CN([C@@H](C)CO)C(=O)c2cc(NC(=O)Nc3ccccc3)ccc2O[C@H]1CN(C)Cc1ccc(-c2ccccc2)cc1	active
CC(=O)N1CCN(c2ccc(OCC3COC(Cn4ccnc4)(c4ccc(Cl)cc4Cl)O3)cc2)CC1 (stereo not given)	inactive
COc1ccc(CCNC(=O)[C@@]2(Sc3ccc(C)cc3)CC(=O)N(Cc3ccccc3C(F)(F)F)[C@@H]2c2ccc(CO)cc2)cc1	inactive
C[C@@H]1CN([C@@H](C)CO)C(=O)Cc2cc(NC(=O)Nc3ccc(C(F)(F)F)cc3)ccc2O[C@@H]1CN(C)Cc1ccc(C(=O)Nc2ccccc2N)cc1	active
Cc1ccc(S(=O)(=O)Nc2ccc3c(c2)C(=O)N([C@@H](C)CO)C[C@@H](C)[C@H](CN(C)C(=O)Nc2ccc4c(c2)OCO4)OCCCC[C@@H](C)O3)cc1	inactive
Cc1noc(C)c1S(=O)(=O)N(C)C[C@H]1Oc2ccc(NS(=O)(=O)c3ccc(Cl)cc3)cc2CC(=O)N([C@@H](C)CO)C[C@@H]1C	inactive
COc1ccc(NC(=O)Nc2ccc3c(c2)C(=O)N([C@H](C)CO)C[C@H](C)[C@H](CN(C)S(=O)(=O)c2ccc(F)cc2)OCCCC[C@@H](C)O3)cc1	inactive
Cc1ccnc(NC(=O)Cn2cnc3c2c(=O)n(C)c(=O)n3C)n1	inactive
CC(=O)N[C@@H]1C[C@H](O)[C@@H](O)CCC(=O)N[C@H](c2ccccc2)COC1=O	inactive
C[C@@H]1CN([C@H](C)CO)C(=O)Cc2cc(NC(=O)CCC(F)(F)F)ccc2O[C@H]1CN(C)Cc1ccc(Cl)c(Cl)c1	inactive
Cc1ccc(S(=O)(=O)Nc2ccc3c(c2)C(=O)N([C@H](C)CO)C[C@H](C)[C@H](CN(C)C(=O)c2ccccc2)OCCCC[C@@H](C)O3)cc1	inactive
c1ccc(Oc2ccccc2)cc1	inactive

Compound	cytotoxicity call
C[C@@H]1CN([C@@H](C)CO)S(=O)(=O)c2ccc(-c3ccc(C(=O)N(C)C)cc3)cc2O[C@@H]1CN(C)C(=O)C1CCOCC1	inactive
C[C@@H]1CN([C@H](C)CO)C(=O)c2cc(NC(=O)CCC(F)(F)F)ccc2O[C@@H](C)CCCCO[C@H]1CN(C)C(=O)C1CCCCC1	inactive
Cl.Cl.OCCN1CCN(CCCN2c3ccccc3Sc3ccc(C(F)(F)F)cc32)CC1	active
CC(O)(P(=O)([O-])O)P(=O)([O-])O.[Na+].[Na+]	inactive
O=C(C[C@@H]1CC=CCC[C@H](Cc2ccc(F)cc2)C(=O)OC[C@@H](Cc2c[nH]c3ccccc23)NC1=O)N[C@@H](CO)Cc1ccccc1	inactive
COc1cc(O)c(C(=O)c2ccccc2)cc1S(=O)(=O)O	inactive
C[C@H]1CCCCO[C@@H](CN(C)CC2CCCCC2)[C@@H](C)CN([C@@H](C)CO)C(=O)c2cc(NC(=O)c3ccccc3)ccc2O1	inactive
C[C@H]1CN([C@@H](C)CO)C(=O)c2cc(NS(=O)(=O)c3ccc(F)cc3)ccc2O[C@H]1CN(C)C(=O)Nc1cccc2ccccc12	inactive
C[C@H]1CCCCO[C@@H](CN(C)S(=O)(=O)c2ccccc2)[C@@H](C)CN([C@@H](C)CO)C(=O)c2cc(NC(=O)Nc3ccccc3)ccc2O1	inactive
O=S(=O)(NCC[C@H]1CC[C@@H](NS(=O)(=O)c2ccccc2Cl)[C@H](CO)O1)c1ccc(F)cc1	inactive
CC=Cc1ccc(OC)cc1	active
C[C@H](CO)N1C[C@H](C)[C@H](CN(C)C(=O)C2CCOCC2)Oc2cc(C#Cc3ccncc3)ccc2S1(=O)=O	inactive
C[C@H](CO)N1C[C@H](C)[C@H](CN(C)Cc2ccc(Cl)c(Cl)c2)Oc2ccc(NC(=O)Nc3cccc4ccccc34)cc2CC1=O	inactive
COc1ccc2c3c([nH]c2c1)[C@@H](CO)N(C[C@]13CCN(CC1)CC1CCCC1)C(=O)Nc1cccc(c1)F	active
C[C@H]1CN([C@@H](C)CO)C(=O)c2cc(C#CCN(C)C)cnc2O[C@H]1CN(C)S(=O)(=O)c1ccccc1	inactive
CC(C)NC(=O)Nc1cccc2c1O[C@H](CN(C)Cc1ccc(Oc3ccccc3)cc1)[C@@H](C)CN([C@H](C)CO)C2=O	inactive
C[C@H](CO)N1C[C@H](C)[C@@H](CN(C)Cc2ccc(C(F)(F)F)cc2)Oc2c(NC(=O)Nc3ccc(C(F)(F)F)cc3)cccc2C1=O	inactive
Cc1ccc(S(=O)(=O)NCC[C@H]2CC[C@@H](NS(=O)(=O)c3ccccc3Cl)[C@@H](CO)O2)cc1	inactive
C[C@H]1CN([C@@H](C)CO)C(=O)c2cccc(NC(=O)c3cnccn3)c2O[C@H]1CN(C)S(=O)(=O)c1ccc(Cl)cc1	inactive
Cc1ccc(S(=O)(=O)N(C)C[C@@H]2OCCCC[C@H](C)Oc3ccc(NC(=O)NC4CCCCC4)cc3C(=O)N([C@H](C)CO)C[C@H]2C)cc1	active
